Reference: PubChem BioAssay (NCATS)
Where “and” joins values, the source holds several entries; their conditions need not be identical. Identical values can stand only once. Inconclusive results are not listed. Values without a mark were called inactive. Calls of active or inactive are those of the source. Calls follow the shape of the dose curve; as a rule, active = well fitted curve in the direction sought with a large enough effect; inconclusive = small, poorly fitted or top-dose-only effect, or another doubt; inactive = no such curve, though single readings can be large; an effect the other way counts as inactive or inconclusive.

Legend:
CRL-7250 = normal cell line; assay: Cytotoxic Profiling of Annotated Libraries Using Quantitative High-Throughput Screening (AID 1296008); details: Five cell lines viability, CellTiter-Glo ATP luminescence, 48-72 h; max response: stronger effect = lower value; also: nearly all actives have a fitted effect of over 60% in size; also: potency is read from the fitted curve at half-maximal effect; as to max response: % is scaled to controls: 0 for no effect and ±100 for the full control effect
Procedure, shortened: (§1)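 Cytotoxicity was measured as CellTiter-Glo ATP luminescence, read after 10 min at room temperature. Compound treatment of the cells lasted 48 or 72 hr at 37 degrees Celsius in a qHTS format.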

HEK293 = assay: as above; details: Five cell lines viability, CellTiter-Glo ATP luminescence, 48-72 h; max response: stronger effect = lower value
Procedure, shortened: as §1

HaCat [1] = assay: as above; details: Five cell lines viability, CellTiter-Glo ATP luminescence, 48-72 h; max response: stronger effect = lower value
Procedure, shortened: as §1

CASKI = assay: Primary qHTS to identify gynecologic anti-cancer compounds using libraries of approved drugs and bioactive compounds (AID 1345084); details: Gynecologic cancer cell panel viability, ATPlite luminescence, 48 h; series mostly up to 57.5 µM; also: nearly all actives have a fitted effect of over 55% in size; also: potency is read from the fitted curve at half-maximal effect
Procedure, shortened: (§2)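 Luminescence from the ATPlite ATP-monitoring reagent indicates viable cell number; lower signal means cytotoxicity. Cells received compound 16 h after seeding and were exposed for 48 h across five concentrations.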

Es-2 = assay: as above; details: Gynecologic cancer cell panel viability, ATPlite luminescence, 48 h; series mostly up to 57.5 µM
Procedure, shortened: as §2

HeLa = assay: as above; details: Gynecologic cancer cell panel viability, ATPlite luminescence, 48 h; series mostly up to 57.5 µM
Procedure, shortened: as §2

PA-1 = assay: as above; details: Gynecologic cancer cell panel viability, ATPlite luminescence, 48 h; series mostly up to 57.5 µM
Procedure, shortened: as §2

SKOV3 = assay: as above; details: Gynecologic cancer cell panel viability, ATPlite luminescence, 48 h; series mostly up to 57.5 µM
Procedure, shortened: as §2

C33A = assay: as above; details: Gynecologic cancer cell panel viability, ATPlite luminescence, 48 h; series mostly up to 57.5 µM
Procedure, shortened: as §2

CAOV3 = assay: as above; details: Gynecologic cancer cell panel viability, ATPlite luminescence, 48 h; series mostly up to 57.5 µM
Procedure, shortened: as §2

Hek293T = assay: as above; details: Gynecologic cancer cell panel viability, ATPlite luminescence, 48 h, control line for the selectivity index; series mostly up to 57.5 µM
Procedure, shortened: as §2

JEG-3 = assay: as above; details: Gynecologic cancer cell panel viability, ATPlite luminescence, 48 h; series mostly up to 57.5 µM
Procedure, shortened: as §2

OV90 = assay: as above; details: Gynecologic cancer cell panel viability, ATPlite luminescence, 48 h; series mostly up to 57.5 µM
Procedure, shortened: as §2

NIH3T3 = assay: Cytotoxic Profiling of Annotated Libraries Using Quantitative High-Throughput Screening (AID 1296008); details: Five cell lines viability, CellTiter-Glo ATP luminescence, 48-72 h; max response: stronger effect = lower value; also: nearly all actives have a fitted effect of over 60% in size; also: potency is read from the fitted curve at half-maximal effect; as to max response: % is scaled to controls: 0 for no effect and ±100 for the full control effect
Procedure, shortened: as §1

HACAT [2] = assay: qHTS assay to identify novel small-molecules to repurpose for Merkel cell carcinoma treatment (AID 1296009); details: MCC and control cell lines, CellTiter-Glo viability, 72 h; at 44.8 µM (top of the series) unless noted; also: nearly all actives have a fitted effect of over 60% in size
Procedure, shortened: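 After compound transfer in DMSO, plates were kept 72 hr at 37 degree celsius. Luminescent ATP signal from CellTiter-Glo served as viability measure, normalized against DMSO and no-cell controls.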

Q: Which Potency (CRL-7250) does the source give for `N#Cc1ccc(Nc2nc(-c3ccc(O)cc3O)cs2)cc1C(F)(F)F` here?
A: 5.8 µM (active)

Q: What about the Potency (HEK293) of the same compound?
A: 3.26 µM (active)

Q: What about the Potency (HaCat [1]) of the same compound?
A: 7.31 µM (active)

Q: What about the Potency (CASKI) of the same compound?
A: 20 µM (active)

Q: And the Potency (Es-2)?
A: 14.1 µM (active)

Q: And the Potency (HeLa)?
A: 7.94 µM (active)

Q: What about the Potency (PA-1) of the same compound?
A: 8.91 µM (active)

Q: What about the Potency (SKOV3) of the same compound?
A: 8.91 µM (active)

Q: `CN1CCN(c2ccc(Nc3cc(-c4cccc(-n5ccc6cc(C7CC7)cc(F)c6c5=O)c4CO)cn(C)c3=O)nc2)CC1` was tested. Which Potency (CRL-7250) did it give?
A: 23.1 µM (active)

Q: And the Potency (HEK293)?
A: 11.6 µM (active)

Q: And the Potency (HaCat [1])?
A: 18.4 µM (active)

Q: And the Potency (C33A)?
A: inactive

Q: And the Potency (CAOV3)?
A: inactive

Q: And the Potency (CASKI)?
A: inactive

Q: And the Potency (Es-2)?
A: inactive

Q: What about the Potency (HeLa) of the same compound?
A: inactive

Q: What about the Potency (Hek293T) of the same compound?
A: inactive

Q: What about the Potency (JEG-3) of the same compound?
A: inactive

Q: And the Potency (OV90)?
A: inactive

Q: And the Potency (SKOV3)?
A: inactive

Q: With `C=C1CC[C@@H]2[C@](C)(CO)[C@H](O)CC[C@@]2(C)[C@@H]1C/C=C1/C(=O)OCC1O` (some centres not stated) as the compound, how does the Potency (CRL-7250) read?
A: 18.4 µM (active)

Q: And the Potency (HEK293)?
A: 7.31 µM (active)

Q: And the max response (HaCat [1])?
A: -10.5%

Q: And the Potency (CAOV3)?
A: inactive

Q: And the Potency (HeLa)?
A: inactive

Q: And the Potency (JEG-3)?
A: inactive

Q: And the Potency (OV90)?
A: inactive

Q: What about the Potency (SKOV3) of the same compound?
A: inactive

Q: Which results are given for `C=C(C)C(=O)O[C@H]1[C@H]2C(=C)C(=O)O[C@@H]2C[C@@H](C)[C@@H]2O[C@@H]2C(=O)[C@](C)(O)[C@@H]1OC(=O)C(=C)C`?
A: Potency (CRL-7250): 7.09 µM (active); Potency (HEK293): 2.52 µM (active); Potency (NIH3T3): 3.55 µM (active); Potency (C33A): 10 µM (active); Potency (CASKI): 10 µM (active); Potency (Es-2): 7.94 µM (active); Potency (Hek293T): 2.82 µM (active); Potency (JEG-3): 12.6 µM (active); Potency (SKOV3): 10 µM (active)

Q: Which results are given for `CC(C)n1cnc2c(-c3cnc(N)nc3)nc(N3CCOCC3)nc21`?
A: Potency (CRL-7250): 0.709 µM (active); Potency (HEK293): 1.78 µM (active); Potency (HaCat [1]): 0.632 µM (active); Potency (C33A): inactive; Potency (Hek293T): 1.12 µM (active); Potency (JEG-3): inactive; Potency (SKOV3): 1.26 µM (active)

Q: Which Potency (CRL-7250) does the source give for `Cn1c(=O)c2c(ncn2Cc2ccc(C(C)(C)C)cc2)n(C)c1=O` here?
A: 1.3 µM (active)

Q: What about the Potency (HEK293) of the same compound?
A: 1.64 µM (active)

Q: What about the max response (HaCat [1]) of the same compound?
A: -22.1%

Q: And the Potency (CAOV3)?
A: inactive

Q: And the Potency (JEG-3)?
A: 14.1 µM (active)

Q: What about the Potency (OV90) of the same compound?
A: 10 µM (active)

Q: How did the Potency (CRL-7250) turn out when `O=C1NC(=O)C(c2cnc3ccccn23)=C1c1cn2c3c(cc(F)cc13)CN(C(=O)N1CCCCC1)CC2` was run?
A: 46.1 nM (active) and 33.1 nM (active)

Q: And the Potency (HEK293)?
A: 0.295 µM (active)

Q: What about the outcome (HaCat [1]) of the same compound?
A: inactive

Q: And the outcome (HACAT [2])?
A: inactive

Q: And the Potency (C33A)?
A: inactive

Q: And the Potency (CASKI)?
A: inactive

Q: And the Potency (Es-2)?
A: inactive

Q: And the Potency (HeLa)?
A: inactive

Q: What about the Potency (Hek293T) of the same compound?
A: inactive

Q: What about the Potency (JEG-3) of the same compound?
A: inactive

Q: And the Potency (OV90)?
A: inactive

Q: What about the Potency (PA-1) of the same compound?
A: 17.8 µM (active)

Q: What about the Potency (SKOV3) of the same compound?
A: inactive

Q: `COc1ccc(-c2cc3onc(-c4ccncc4)c3c(=O)n2C)cc1` was tested. Which Potency (CRL-7250) did it give?
A: 0.651 µM (active)

Q: What about the Potency (HEK293) of the same compound?
A: 1.3 µM (active)

Q: And the max response (HaCat [1])?
A: -2.33%

Q: What about the Potency (PA-1) of the same compound?
A: inactive

Q: And the Potency (SKOV3)?
A: 1.78 µM (active)

Q: `Cc1cc2c(cc1N1C(=O)c3cccc4c(CCCO)ccc(c34)C1=O)n(C)c(=O)n2C` was tested. Which max response (CRL-7250) did it give?
A: -31.8%

Q: And the max response (HEK293)?
A: -71.7%

Q: What about the Potency (NIH3T3) of the same compound?
A: 1.53 µM (active)

Q: And the Potency (C33A)?
A: inactive

Q: What about the Potency (CAOV3) of the same compound?
A: inactive

Q: What about the Potency (CASKI) of the same compound?
A: inactive

Q: And the Potency (Es-2)?
A: inactive

Q: And the Potency (HeLa)?
A: inactive

Q: What about the Potency (Hek293T) of the same compound?
A: inactive

Q: And the Potency (JEG-3)?
A: inactive

Q: And the Potency (OV90)?
A: inactive

Q: What about the Potency (PA-1) of the same compound?
A: inactive

Q: And the Potency (SKOV3)?
A: inactive

Q: What does the source list for `O=C(NCCCc1ccccc1)c1cccc(-c2cc(O)c3ncccc3c2)c1`?
A: Potency (CRL-7250): 5.17 µM (active); Potency (HEK293): 20.6 µM (active); Potency (HaCat [1]): 25.9 µM (active); Potency (CAOV3): inactive; Potency (CASKI): inactive; Potency (SKOV3): 11.2 µM (active)

Q: Which Potency (CRL-7250) does the source give for `CN1CCN(Cc2ccc(NC(=O)Cc3ccc(Oc4cc(NC(=O)C5CC5)ncn4)cc3)cc2C(F)(F)F)CC1` here?
A: 5.8 µM (active)

Q: And the max response (HEK293)?
A: -105%

Q: What about the max response (HaCat [1]) of the same compound?
A: -122%

Q: And the Potency (Es-2)?
A: 7.94 µM (active)

Q: What about the Potency (HeLa) of the same compound?
A: 7.08 µM (active)

Q: And the Potency (OV90)?
A: 4.47 µM (active)

Q: What about the Potency (PA-1) of the same compound?
A: 5.62 µM (active)

Q: How did the max response (CRL-7250) turn out when `O=C(Nc1cccnn1)N1CCN(c2nccc(-c3ccc(F)c(F)c3)n2)CC1` was run?
A: -5.59%

Q: What about the max response (HEK293) of the same compound?
A: -4.09%

Q: And the max response (NIH3T3)?
A: -4.62%

Q: What about the Potency (C33A) of the same compound?
A: inactive

Q: What about the Potency (CAOV3) of the same compound?
A: inactive

Q: What about the Potency (CASKI) of the same compound?
A: inactive

Q: What about the Potency (Es-2) of the same compound?
A: inactive

Q: And the Potency (HeLa)?
A: inactive

Q: And the Potency (Hek293T)?
A: inactive

Q: What about the Potency (JEG-3) of the same compound?
A: inactive

Q: And the Potency (OV90)?
A: inactive

Q: What about the Potency (PA-1) of the same compound?
A: inactive

Q: With `CC(O)C(C)n1ncn(-c2ccc(N3CCN(c4ccc(OCC5COC(Cn6cncn6)(c6ccc(Cl)cc6Cl)O5)cc4)CC3)cc2)c1=O` (configuration not stated) as the compound, how does the outcome (CRL-7250) read?
A: inactive

Q: And the Potency (HEK293)?
A: 16.4 µM (active)

Q: What about the max response (HaCat [1]) of the same compound?
A: -3.2%

Q: What about the Potency (C33A) of the same compound?
A: inactive

Q: And the Potency (CAOV3)?
A: inactive

Q: And the Potency (CASKI)?
A: inactive

Q: What about the Potency (Es-2) of the same compound?
A: inactive

Q: And the Potency (HeLa)?
A: inactive

Q: What about the Potency (Hek293T) of the same compound?
A: inactive

Q: And the Potency (PA-1)?
A: inactive

Q: What about the Potency (SKOV3) of the same compound?
A: inactive

Q: With `CCCCNc1ncc(C(=O)NCc2ccc(-n3ccnc3)cc2)c(NC2CCC(O)CC2)n1` (configuration not stated) as the compound, how does the Potency (CRL-7250) read?
A: 13 µM (active)

Q: And the Potency (HEK293)?
A: 7.31 µM (active)

Q: And the Potency (HaCat [1])?
A: 23.1 µM (active)

Q: And the Potency (Es-2)?
A: inactive

Q: What about the Potency (Hek293T) of the same compound?
A: inactive

Q: What about the Potency (SKOV3) of the same compound?
A: inactive

Q: For `CC#CC(=O)Nc1ccc2ncnc(Nc3cccc(Br)c3)c2c1`, which Potency (CRL-7250) is on record?
A: 6.51 µM (active)

Q: What about the Potency (HEK293) of the same compound?
A: 3.66 µM (active)

Q: What about the Potency (HaCat [1]) of the same compound?
A: 0.0326 µM (active)

Q: What about the Potency (C33A) of the same compound?
A: 11.2 µM (active)

Q: What about the Potency (CASKI) of the same compound?
A: 8.91 µM (active)

Q: What about the Potency (Es-2) of the same compound?
A: 14.1 µM (active)

Q: What about the Potency (JEG-3) of the same compound?
A: inactive

Q: And the Potency (OV90)?
A: inactive

Q: What about the Potency (PA-1) of the same compound?
A: 7.94 µM (active)
